Results filed as inconclusive are left out. A call without a number means that no potency is given here. The source made the active and inactive calls. Unless noted, calls come from the whole dose curve.
Assays:
[1] = Nuclear factor erythroid 2-related factor 2/antioxidant responsive element (Nrf2/ARE) small molecule agonists: luciferase reporter gene qHTS assay in human keratinocytes (AID 1919969); note: nearly all actives have a fitted effect of over 35% in size; note: potency is the fitted concentration of half-maximal effect
[2] = target: Gonadotropin-releasing hormone receptor (Homo sapiens) (UniProt P30968); assay: Human gonadotropin-releasing hormone receptor (GnRHR) small molecule agonists, calcium flux assay in GnRHR-HEK293 cells (AID 1920063); note: nearly all actives have a fitted effect of over 35% in size
Sequence of Gonadotropin-releasing hormone receptor (Homo sapiens) (P30968 whole entry, looked up): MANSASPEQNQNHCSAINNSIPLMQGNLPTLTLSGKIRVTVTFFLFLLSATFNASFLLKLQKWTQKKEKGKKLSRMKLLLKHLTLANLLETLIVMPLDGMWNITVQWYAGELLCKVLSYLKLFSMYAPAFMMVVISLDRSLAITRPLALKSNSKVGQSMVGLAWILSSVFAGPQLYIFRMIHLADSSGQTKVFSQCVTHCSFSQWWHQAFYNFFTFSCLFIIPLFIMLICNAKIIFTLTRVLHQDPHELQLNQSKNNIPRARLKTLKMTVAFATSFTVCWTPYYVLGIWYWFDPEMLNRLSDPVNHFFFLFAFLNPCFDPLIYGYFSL
Summary of the method: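 Cells: HEK293 stably expressing human GnRHR. Steps: overnight (18 h) culture, 1 h calcium dye loading at 37 C, compound addition, kinetic fluorescence read at 480/540 nm. Each compound tested at 15 concentrations in triplicate.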

[3] = target: KiSS-1 receptor (Homo sapiens) (UniProt Q969F8); assay: Human kisspeptin (KISS1R) small molecule agonists, calcium flux assay in KISS1R-HEK293 cells (AID 1920064; active = well fitted activation curve with a large enough effect in the repeat runs)
Sequence of KiSS-1 receptor (Homo sapiens) (Q969F8 whole entry, looked up): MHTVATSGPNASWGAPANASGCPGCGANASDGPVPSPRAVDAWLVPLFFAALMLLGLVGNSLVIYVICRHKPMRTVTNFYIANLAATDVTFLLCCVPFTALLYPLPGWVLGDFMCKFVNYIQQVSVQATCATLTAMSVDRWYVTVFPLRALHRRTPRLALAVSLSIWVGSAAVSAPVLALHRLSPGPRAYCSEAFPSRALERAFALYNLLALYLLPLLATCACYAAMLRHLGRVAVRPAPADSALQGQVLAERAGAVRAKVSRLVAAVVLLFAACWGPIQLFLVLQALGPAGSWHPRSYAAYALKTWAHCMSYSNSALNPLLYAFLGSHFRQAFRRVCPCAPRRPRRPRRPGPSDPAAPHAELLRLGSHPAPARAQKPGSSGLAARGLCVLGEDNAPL
Summary of the method: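 Cells plated and incubated 18 h; dye added, 1 h at 37 C; compounds in DMSO pinned in; signal read at 480/540 nm every second for 3 min. Each compound tested at 15 concentrations in triplicate.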

[4] = G protein-coupled receptor (GPCR) small molecule agonists, calcium flux assay: HEK293 wild type cell line counter screen (AID 1920065)
Summary of the method: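 Counter-screen of the Tox21 10K library for non-specific calcium release: dye-loaded cells received compounds in DMSO and were monitored by kinetic fluorescence (480/540 nm, 3 min). Fifteen concentrations, run in triplicate.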

[5] = p53 small molecule agonists, cell-based qHTS assay with human liver microsomes (AID 1963577);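 note: p53 response element beta-lactamase reporter cells with liver microsomes plus NADPH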
Summary of the method: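 Metabolically competent format: test substances, human liver microsomes and NADPH (both 0.5 mg/mL final) incubated with p53RE-bla cells 16 h at 37 C. Beta-lactamase reporter signal then quantified by fluorescence.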

[6] = p53 small molecule agonists, cell-based qHTS assay with rat liver microsomes (AID 1963578)
Summary of the method: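 Each plate received p53RE-bla cells, then compound, then rat liver microsomes and NADPH (both 0.5 mg/mL final). Plates were held 16 h at 37 C, and beta-lactamase activity was detected with LiveBLAzer over 2 h.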

[7] = p53 small molecule agonists, cell-based qHTS assay with human liver microsomes: qHTS cell viability counter screen (AID 1963579); note: nearly all actives have a fitted effect of over 45% in size
Summary of the method: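 Tox21 library compounds, delivered from DMSO stocks, were tested on p53RE-bla cells together with 0.5 mg/mL human liver microsomes and 0.5 mg/mL NADPH (final) over 16 h at 37 C; CellTiter-Glo luminescence served as the cytotoxicity measure.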

[8] = p53 small molecule agonists, cell-based qHTS assay with rat liver microsomes: qHTS cell viability counter screen (AID 1963580); note: nearly all actives have a fitted effect of over 45% in size
Summary of the method: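 In HCT-116 cells carrying a p53 response element-bla reporter, compounds were metabolically activated in situ by rat liver microsomes with NADPH over 16 h. Cell ATP content then served as the cytotoxicity measure.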

[9] = p53 small molecule agonists, cell-based qHTS assay: qHTS cell viability counter screen (AID 1963581); note: nearly all actives have a fitted effect of over 45% in size
Summary of the method: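 Cells: HCT-116 with p53 response element-driven beta-lactamase. Treatment: 16 h, 37 C, compounds in DMSO. Read: CellTiter-Glo luminescence after 30 min RT.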

[10] = p53 small molecule agonists, cell-based qHTS assay (AID 1963582; active = well fitted activation curve with a large enough effect in the signal ratio in the repeat runs, not every such curve was filed as active; the % refers to the signal ratio)
Summary of the method: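 Quantitative HTS in p53RE-bla cells: after a 5 h settling period, compounds delivered in DMSO were left on cells for 16 h at 37 C, and reporter induction was measured as fluorescence following 2 h substrate loading.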

[11] = target: 5-hydroxytryptamine receptor 2A (Homo sapiens) (UniProt P28223); assay: 5-hydroxytryptamine receptor 2A (HTR2A) small molecule antagonists, cell-based qHTS assay (AID 1963586); note: nearly all actives have a fitted effect of over 45% in size; note: potency is the fitted concentration of half-maximal effect
Sequence of 5-hydroxytryptamine receptor 2A (Homo sapiens) (P28223 whole entry, looked up): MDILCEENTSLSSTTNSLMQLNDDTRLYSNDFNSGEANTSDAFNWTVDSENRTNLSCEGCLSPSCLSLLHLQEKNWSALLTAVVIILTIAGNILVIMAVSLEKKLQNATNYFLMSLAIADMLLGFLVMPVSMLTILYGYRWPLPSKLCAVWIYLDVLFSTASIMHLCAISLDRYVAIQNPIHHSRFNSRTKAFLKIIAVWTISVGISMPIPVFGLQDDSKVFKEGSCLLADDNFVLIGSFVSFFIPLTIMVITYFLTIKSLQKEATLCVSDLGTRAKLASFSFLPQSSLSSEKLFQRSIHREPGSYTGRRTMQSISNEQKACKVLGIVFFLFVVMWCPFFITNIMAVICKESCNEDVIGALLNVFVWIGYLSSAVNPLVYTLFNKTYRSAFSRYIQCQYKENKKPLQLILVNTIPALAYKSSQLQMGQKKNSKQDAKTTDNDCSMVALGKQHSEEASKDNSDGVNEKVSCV
Summary of the method: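 Antagonist-mode intracellular calcium assay: DOI (4 nM) added after 5 min compound pre-incubation at room temperature to dye-loaded HTR2A-CHO cells. Fluorescence followed for 3 min, sampled every second.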

[12] = target: Muscarinic acetylcholine receptor M1 (Homo sapiens) (UniProt P11229); assay: Cholinergic receptor muscarinic 1 (CHRM1) small molecule antagonists, cell-based qHTS assay (AID 1963588); note: nearly all actives have a fitted effect of over 40% in size; note: potency is the fitted concentration of half-maximal effect
Sequence of Muscarinic acetylcholine receptor M1 (Homo sapiens) (P11229 whole entry, looked up): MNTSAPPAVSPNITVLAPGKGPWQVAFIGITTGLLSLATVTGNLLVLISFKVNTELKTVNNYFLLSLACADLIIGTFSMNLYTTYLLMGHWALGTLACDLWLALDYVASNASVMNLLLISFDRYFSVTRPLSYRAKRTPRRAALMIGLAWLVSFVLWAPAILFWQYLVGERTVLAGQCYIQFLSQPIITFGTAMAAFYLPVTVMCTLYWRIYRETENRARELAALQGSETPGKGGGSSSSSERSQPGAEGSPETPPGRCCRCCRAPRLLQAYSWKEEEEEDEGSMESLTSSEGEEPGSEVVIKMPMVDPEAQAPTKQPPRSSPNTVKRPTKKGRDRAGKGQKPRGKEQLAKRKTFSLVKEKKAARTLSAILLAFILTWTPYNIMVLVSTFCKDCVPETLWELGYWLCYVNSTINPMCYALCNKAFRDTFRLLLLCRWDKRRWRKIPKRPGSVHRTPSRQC
Summary of the method: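 CHRM1-CHO calcium-flux assay, antagonist mode. Cells were seeded 18 h, dye-loaded 1 h at 37 C and given compound for 5 min at RT, then acetylcholine was added at 50nM. FDSS fluorescence was read 3 min; 15 concentrations, three runs.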

[13] = target: Muscarinic acetylcholine receptor M1 (Homo sapiens) (UniProt P11229); assay: Cholinergic receptor muscarinic 1 (CHRM1) small molecule agonists, cell-based qHTS assay (AID 1963589); note: nearly all actives have a fitted effect of over 35% in size
Summary of the method: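 Agonist-mode qHTS in CHO cells stably carrying human muscarinic M1. Intracellular calcium is tracked by fluorescence every second after compound transfer; each compound runs at 15 concentrations in three independent runs.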

[14] = target: Beta-2 adrenergic receptor (Homo sapiens) (UniProt P07550); assay: Adrenergic beta2 receptor (ADRB2) small molecule antagonists, cell-based qHTS assay (AID 1963592); note: nearly all actives have a fitted effect of over 50% in size; note: potency is the fitted concentration of half-maximal effect
Sequence of Beta-2 adrenergic receptor (Homo sapiens) (P07550 whole entry, looked up): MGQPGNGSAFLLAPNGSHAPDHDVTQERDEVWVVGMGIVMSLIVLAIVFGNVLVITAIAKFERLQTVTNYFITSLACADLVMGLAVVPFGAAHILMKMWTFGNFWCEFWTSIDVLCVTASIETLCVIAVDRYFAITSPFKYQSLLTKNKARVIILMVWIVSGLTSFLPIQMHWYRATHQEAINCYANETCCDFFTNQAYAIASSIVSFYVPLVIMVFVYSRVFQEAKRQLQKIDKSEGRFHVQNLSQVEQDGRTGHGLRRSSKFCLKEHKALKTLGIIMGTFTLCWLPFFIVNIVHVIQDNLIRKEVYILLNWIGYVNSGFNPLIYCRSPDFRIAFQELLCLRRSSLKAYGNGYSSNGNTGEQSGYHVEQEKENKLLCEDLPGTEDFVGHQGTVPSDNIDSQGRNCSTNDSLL
Summary of the method: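 Cells (CHO, stable ADRB2 overexpression) incubated 18-20hr at 37C; compounds added from DMSO; agonist mix (1nM isoproterenol, 100uM IBMX, 25uM Ro-20-1724) added; 0.5hr RT; d2-cAMP and anti-cAMP-cryptate added; 1hr RT; 665/615 nm read.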

[15] = target: 5-hydroxytryptamine receptor 2A (Homo sapiens) (UniProt P28223); assay: 5-hydroxytryptamine receptor 2A (HTR2A) small molecule agonists, cell-based qHTS assay (AID 1963587); note: nearly all actives have a fitted effect of over 30% in size
Summary of the method: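 HTR2A-CHO cells, plated 18 h at 37 C/5% CO2, dye-loaded 1 h at 37 C; compounds in DMSO added by pin tool (agonist mode). Intracellular calcium flux read as kinetic fluorescence on FDSS over 2 min at 1 s intervals.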

[16] = target: D(2) dopamine receptor (Homo sapiens) (UniProt P14416); assay: Dopamine D2 receptor (DRD2) small molecule agonists, cell-based qHTS assay (AID 1963594); note: nearly all actives have a fitted effect of over 35% in size
Sequence of D(2) dopamine receptor (Homo sapiens) (P14416 whole entry, looked up): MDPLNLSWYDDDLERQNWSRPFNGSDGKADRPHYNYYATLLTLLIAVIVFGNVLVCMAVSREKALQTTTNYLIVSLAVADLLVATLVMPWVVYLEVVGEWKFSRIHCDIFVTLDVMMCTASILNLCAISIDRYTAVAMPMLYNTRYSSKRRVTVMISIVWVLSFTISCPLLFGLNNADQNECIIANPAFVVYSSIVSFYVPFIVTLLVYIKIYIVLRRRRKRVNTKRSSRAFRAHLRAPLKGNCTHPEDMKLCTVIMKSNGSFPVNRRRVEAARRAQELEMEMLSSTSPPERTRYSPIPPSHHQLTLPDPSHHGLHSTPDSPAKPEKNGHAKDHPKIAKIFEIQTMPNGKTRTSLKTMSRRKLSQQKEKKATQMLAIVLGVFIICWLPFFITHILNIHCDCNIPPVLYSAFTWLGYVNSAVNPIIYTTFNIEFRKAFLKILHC
Summary of the method: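 HEK293 cells stably expressing DRD2 were cultured 24 h at 37 C, then given Ro20-1724 (0.1 mM final) and compounds for 10 min at room temperature. NKH477 (200nM) was then added for 30 min. cAMP was read by HTRF.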

[17] = target: D(2) dopamine receptor (Homo sapiens) (UniProt P14416); assay: Dopamine D2 receptor (DRD2) small molecule antagonists, cell-based qHTS assay (AID 1963595; active = well fitted inhibition curve with a large enough effect in the signal ratio in the repeat runs, with a control signal flat; the % refers to the signal ratio; note: potency is the fitted concentration of half-maximal effect)
Summary of the method: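 Human DRD2 antagonist qHTS measuring cAMP by HTRF. The cells are exposed to compound for 10 min, then to NKH477 (200 nM) and quinpirole (12 nM) for 30 min at RT, with Ro20-1724 (0.1 mM) present throughout.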

[18] = cAMP Responsive Elements (CRE) small molecule agonists, cell-based qHTS assay (AID 1963590); note: potency is the fitted concentration of half-maximal effect
Summary of the method: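 Agonist mode qHTS in CRE-bla HEK 293T cells: compounds dosed from DMSO for 3 h at 37 C/5% CO2, followed by LiveBLAzer B/G FRET substrate for 2 h at room temperature.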

[19] = cAMP Responsive Elements (CRE) small molecule antagonists, cell-based qHTS assay (AID 1963591; active = well fitted inhibition curve with a large enough effect in the signal ratio in the repeat runs, not every such curve was filed as active; the % refers to the signal ratio)
Summary of the method: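 Antagonist mode: test compounds are co-incubated with the adenylyl cyclase activator NKH477 (0.25 uM final) on CRE-bla HEK293T cells for 3 h at 37 °C, followed by LiveBLAzer substrate loading.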

[20] = target: Beta-2 adrenergic receptor (Homo sapiens) (UniProt P07550); assay: Adrenergic beta2 receptor (ADRB2) small molecule agonists, cell-based qHTS assay (AID 1963593);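 note: CHO cells stably overexpressing human ADRB2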
Summary of the method: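 CHO cells stably over-expressing ADRB2 were plated overnight at 37C, then dosed with compounds plus a stimulation mix containing 100uM IBMX and 25uM Ro-20-1724 for 0.5hr at room temperature. cAMP was measured by HTRF competition, 1hr.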

Row | Structure (SMILES) | Potency [1] | Potency [2] | Potency [3] | Potency [4] | Potency [5] | Potency [6] | Potency [7] | Potency [8] | Potency [9] | Potency [10] | Potency [11] | Potency [12] | Potency [13] | Potency [14] | Potency [15] | Potency [16] | Potency [17] | Potency [18] | Potency [19] | Potency [20]
1 | O=C1Nc2ccc(Cl)cc2[C@@](C#CC2CC2)(C(F)(F)F)O1 | inactive | inactive | inactive | inactive | inactive | inactive | inactive | inactive | inactive | inactive | 14.5 µM (active) | inactive | inactive | inactive | – | – | – | – | – | –
2 | Oc1c(Cl)cc(Cl)c2cccnc12 | 0.188 µM (active) | inactive | inactive | inactive | inactive | inactive | inactive | – | inactive | – | inactive | inactive | inactive | inactive | inactive | inactive | inactive | – | – | –
3 | NCCCOCCOCCOCCCN | inactive | inactive | inactive | inactive | inactive | inactive | inactive | – | inactive | – | inactive | inactive | inactive | inactive | inactive | inactive | – | – | – | –
4 | C=Cc1ccc(O)c(OC)c1 | 48.6 µM (active) | inactive | inactive | inactive | inactive | inactive | inactive | – | inactive | inactive | inactive | – | inactive | – | inactive | inactive | inactive | inactive | inactive | –
5 | CCN(CC)C(=O)c1cc(S(=O)(=O)Cc2ccccc2)c(N2CCC(c3ccccc3)CC2)cc1N(CC)CCN(C)C | inactive | inactive | inactive | inactive | inactive | inactive | – | inactive | – | – | – | – | inactive | 24.1 µM (active) | inactive | inactive | – | – | – | –
6 | CC(Cc1ccc(O)c(O)c1)C(C)Cc1ccc(O)c(O)c1 (configuration not stated) | 68.6 µM (active) | inactive | inactive | inactive | inactive | inactive | inactive | – | inactive | – | – | – | inactive | – | – | inactive | – | – | – | –
7 | CC[C@H]1CC[C@H](NCc2cc3c(cc2OC)[C@H]2C[C@H]2C(=O)N3C)[C@H](c2ccccc2)N1 | 30.6 µM (active) | inactive | inactive | inactive | inactive | inactive | inactive | – | – | – | inactive | 0.0472 µM (active) | inactive | inactive | inactive | inactive | inactive | – | inactive | –
8 | C=CC(C)(CCC=C(C)C)OC(=O)/C=C/c1ccccc1 (configuration not stated) | 68.6 µM (active) | inactive | inactive | inactive | inactive | inactive | – | – | inactive | inactive | inactive | inactive | inactive | inactive | inactive | inactive | inactive | inactive | inactive | –
9 | OCCN1CCN(CC/C=C2/c3ccccc3Sc3ccc(C(F)(F)F)cc32)CC1 | inactive | inactive | inactive | inactive | inactive | inactive | inactive | – | inactive | inactive | 0.13 µM (active) | 3.65 µM (active) | inactive | inactive | – | – | 0.168 µM (active) | – | – | –
10 | CCC(=O)OCCc1ccccc1 | inactive | inactive | inactive | inactive | inactive | inactive | inactive | – | inactive | inactive | inactive | inactive | inactive | inactive | inactive | – | inactive | inactive | – | –
11 | CCCCN(CCCC)C(=S)SSC(=S)N(CCCC)CCCC | 1.52 µM (active) | inactive | inactive | inactive | inactive | inactive | inactive | – | inactive | – | inactive | inactive | inactive | inactive | inactive | inactive | inactive | inactive | – | –
12 | CCCCCCCC/C=C\CCCCCCCC(=O)N(CCO)CCO | inactive | inactive | inactive | inactive | inactive | inactive | inactive | – | inactive | – | inactive | inactive | – | inactive | inactive | inactive | inactive | inactive | inactive | inactive
13 | O=C1OC(=O)c2cc(-c3ccc4c(c3)C(=O)OC4=O)ccc21 | 48.6 µM (active) | inactive | inactive | inactive | inactive | inactive | – | inactive | inactive | inactive | inactive | – | inactive | inactive | inactive | inactive | inactive | inactive | inactive | inactive
14 | CC(O)C#CC(C)O (configuration not stated) | 21.5 µM (active) | inactive | inactive | inactive | inactive | inactive | – | inactive | inactive | – | – | inactive | inactive | inactive | – | – | inactive | inactive | inactive | –
15 | COC(=O)Nc1nc2ccc(C(=O)c3ccccc3)cc2[nH]1 | 3.76 µM (active) | inactive | inactive | inactive | inactive | inactive | – | inactive | – | – | – | – | – | inactive | – | – | inactive | – | inactive | –
16 | CCc1nn(CCCN2CCN(c3cccc(Cl)c3)CC2)c(=O)n1CCOc1ccccc1 | inactive | inactive | inactive | inactive | inactive | inactive | – | inactive | inactive | inactive | – | – | – | – | inactive | inactive | – | – | – | –
17 | CCc1cc2cc(OC)c(OC)cc2c(Cc2ccccc2)n1 | inactive | inactive | inactive | inactive | inactive | inactive | – | inactive | – | inactive | – | – | inactive | inactive | – | – | inactive | 11.9 µM (active) | inactive | inactive
